# Laboratory results as given in ChEMBL document CHEMBL4513216, “Probing the Open Global Health Chemical Diversity Library for Multistage-Active Starting Points for Next-Generation Antimalarials” (ACS Infect Dis, 2020).
# Among all 69,000 compounds or so, about 8,600 (12%) showed an effect of 50% or more. The sample as a whole holds a higher share of strong results than the screen did.
# Tested on: Plasmodium berghei
# Assay: Screen against P. berghei liver stage (PbLuc), transformed with Luciferase, at 10uM
# Type: functional, HepG2
# Details: tested at 10 uM
row,Structure (SMILES),INHIBITION [%]
1,CSc1nc2ccsc2c(=O)n1CC(=O)NC1CCCCC1,26.6
2,CCNc1cc2c(nn1)CCN(C(=O)c1ccsc1)C2,37.8
3,CN(C)CCO[C@H]1CN(C(=O)c2cccs2)[C@@H]2COC[C@H]12,-19.1
4,CCn1nc(C)c(NC(=O)CN2CCN(C(C)=O)CC2)c1C,-4.23
5,CSCCC(=O)N1CCCC(c2ncc[nH]2)C1 (configuration not stated),-8.66
6,Cn1cnc2c1CCN(Cc1csc(-c3ccccc3F)n1)C2,70.7
7,CCc1cccc(N2CCC(NC(=O)c3ccncc3)CC2)c1,23.5
8,Cc1cc(C)n(-c2ccc(C(=O)NCC(CO)Cc3cccs3)cc2)n1 (configuration not stated),23.9
9,CNc1cc2c(nn1)CCN(C(=O)c1coc(Br)c1)C2,3.73
10,Cc1nn(-c2ncccn2)c2c1C(c1cnn(C)c1C)SCC(=O)N2 (configuration not stated),27.6
11,CC(C)NC(=O)C(c1ccccc1)N1CCn2c(nnc2C2CC2)C1 (configuration not stated),50.4
12,CCn1ccnc1CN1CCCC1C(=O)Nc1nccs1 (configuration not stated),72.2
13,OC(CNc1ccc(Cl)cn1)CN1CCOCC1 (configuration not stated),-58.5
14,Cc1nc(CNC(=O)N2CCN(c3ccc(Cl)cn3)CC2)no1,49.1
15,O=C(N1CCOCC1)[C@@]12CCO[C@@H]1CCN(Cc1ccccc1F)C2,36.3
16,O=C(c1ccccc1-n1cccn1)N1CCC(Nc2cccnn2)CC1,-92.9
17,CN1C(=O)CO[C@H]2CN(C(=O)c3ccc4c(c3)CCCC4)C[C@@H]21,-3
18,CCCS(=O)(=O)N1CCN(c2cc(-n3nc(C)cc3C)nc(C)n2)CC1,0.139
19,COCC(=O)N[C@@H]1CN(Cc2c[nH]nc2-c2cccs2)C[C@H]1O,6.54
20,Cc1ccc(C2(O)CCN(C(=O)c3ccc(S(N)(=O)=O)cc3)CC2)nc1,38
21,CO[C@@H]1CC[C@H]2[C@H]1OCCN2C(=O)c1ccc(C)nc1,67
22,Cc1cnc(N2CCC(OCCN3CCCCC3)C2)nc1C (configuration not stated),54.5
23,CCn1ccnc1CN1CCN(CCCS(C)(=O)=O)CC1C (configuration not stated),8.31

row,Structure (SMILES),INHIBITION [%]
1,Cc1cccc(CN2C[C@H]3CCC[C@@]3(COCc3csc(C)n3)C2)n1,-28.2
2,NC(=O)Cn1c(CO)cnc1SCC(=O)NCc1ccccc1,15
3,CNC(=O)c1cccc(C2CNCCN2C(=O)c2ccn(C)n2)c1 (configuration not stated),33.7
4,CCSCCNC(=O)Nc1cc(C(=O)N2CCOCC2)ccc1Cl,36.9
5,O=C(NCCc1ccccn1)N1CCSC2(CCCCC2)C1,3.17
6,CCOCc1cnc2n1CCN(C(=O)c1cn(C)c3ccccc13)C2C (configuration not stated),57.5
7,O=C(c1[nH]nc(C2CC2)c1Cl)N1CCN(S(=O)(=O)c2ccccc2)CC1,77.6
8,Cc1ccc(C(=O)N(C)Cc2nccn2CC(F)(F)F)cn1,-16.8
9,NS(=O)(=O)CCNC(=O)c1nnn(-c2ccccc2)c1C1CC1,56.8
10,c1cnn(C2CN(Cc3nc(-c4ccsc4)no3)C2)c1,17
11,O=C(c1cccc(N2CCCC2=O)c1)N1CCCC(n2cccn2)C1 (configuration not stated),-21.35
12,Cn1ccc2cc(CC3COCCN(C(=O)c4ccccn4)C3)ccc21 (configuration not stated),20.055
13,COc1ccc(F)c(CN(CCCn2ccnc2)Cc2ccc(C)s2)c1,86.9
14,CN(Cc1cccnc1)Cc1cncc2c1CCN(c1ccccn1)C2,51.2
15,Cc1cccc(CC(=O)N2CCN(c3nccn3C)CC2)c1,-14.7
16,CC(C)c1noc(CCCC(=O)NC(C)c2nnc3n2CCC3)n1 (configuration not stated),50.2
17,Cc1nnc2n1CCN(Cc1nc3c(F)cccc3[nH]1)C2,-43.5
18,CC(C)NC(=O)CC1COC2(CCN(Cc3ccccc3)CC2)C1 (configuration not stated),21.6
19,CC(C)[C@H](Nc1cc(-c2ccncc2)nc2ccnn12)C(N)=O,25.5
20,Fc1ccc2c(c1)C1(CCNCC1)CC2OCC1CC1 (configuration not stated),-5.63
21,Cc1ccsc1C(=O)N1Cc2ncn(C)c2C(COCC2CC2)C1 (configuration not stated),11.4
22,Cc1ccc(C(=O)N2CCC(Oc3cccc(C)c3C)CC2)c(=O)[nH]1,45.5
23,CC(c1cc(F)ccc1F)N(C)Cc1nc2c(cnn2C)c(=O)[nH]1 (configuration not stated),16.34

row,Structure (SMILES),INHIBITION [%]
1,CC(C)N1CCC(C(=O)N(C)C(C)c2ccon2)CC1 (configuration not stated),1.94
2,Cc1cc(C)c(C(=O)N2CCC3(CCCNC3)C2)cc1C (configuration not stated),-35.8
3,Cc1noc(NC(=O)c2ccccc2)n1,-10.6
4,CCOc1cccc2c1OCC(C(=O)NS(=O)(=O)c1c(C)noc1C)=C2,-6.44
5,CC(C)(C)C(=O)N1CCCC1c1cc(CO)[nH]n1 (configuration not stated),3.585
6,O=C1[C@H]2CN(Cc3cccs3)C[C@H]2CN1CCN1CCCC1,9.97
7,O=C(c1cncc(Br)c1)N1CCCc2ccc(F)cc21,67.4
8,C[C@@H]1CN(C(=O)NC2CC2)C[C@]12CCN(c1ccsc1)C2=O,17.1
9,CCN(C)C(=O)c1coc(COc2ccccc2)n1,-8.47
10,CCOCC(=O)Nc1nccn1Cc1ccc(Br)cc1,45.2
11,O=C(C[S+]([O-])Cc1ccc(F)cc1)N1CCc2sccc2C1 (configuration not stated),80.3
12,COC(=O)CCC(=O)N1CCCC2(CCCN2Cc2cccc(F)c2)C1 (configuration not stated),37.6
13,CN1CCN(Cc2cnc3n2CCN(C(=O)c2cnccn2)C3)CC1,20.6
14,Cn1ccnc1CN1CCC(Cc2ccccn2)CC1,38.2
15,Cc1cc(CN2CCN(C(=O)c3ccc(=O)n(C)c3)CC2)no1,7.19
16,COc1ncccc1CNCc1cnc(N2CCOCC2)nc1,-65
17,O=C(O)c1cc(S(=O)(=O)Nc2cccc3c2OCCO3)ccc1F,45.7
18,COCC(=O)N1CC[C@]2(O)CCN(Cc3ccsc3)C[C@@H]2C1,10.5
19,CN1CCN(C(=O)Cc2ccc(F)cc2)Cc2cccnc21,-69.9
20,CC(C)Cn1cncc1-c1nc2c([nH]1)CCCNC2=O,-21.8
21,COCC1CC2(CCN(C(=O)c3ccco3)CC2)CN1C(C)C (configuration not stated),17.4
